# This is part of a sample that, as a whole, favours compounds with a hit. Of some 79,000 tested, about 15% had one in any assay. Values without a mark were called inactive. Activity calls are given as the source filed them. No stated cut-off is given here; in the data, active means growth inhibition above about 70%; inactive means the rest. *1 amine or outer side, *2 acyl side, *3 side chain or, on linkers, in order; H or OH if unused. Where a SMILES comes first, the peptide text is derived from it. [ ]: non-standard residue; d: D form. The star is where a group is joined. X5 = CCC(=O)CC1CC(C)CC(C(=O)[*:2])N1[*:1]; X4 = CCCCCCCCC(C)C(=O)*; Aib = CC(C)(N)C(=O)O; X6 = CC(CN(C)CCO)N*
# How the values were obtained:
# [1] = NCI Yeast Anticancer Drug Screen. Data for the rad50 strain (AID 155);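 further: 0% = growth of vehicle-only cultures of the same strain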; conditions: S. cerevisiae rad50 strain growth inhibition, hits give high values
# In short: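 DNA repair mutant yeast, compound exposure, growth read-out; inhibition is taken relative to vehicle.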
# [2] = NCI Yeast Anticancer Drug Screen. Data for the mec2-1 strain (AID 157); conditions: S. cerevisiae mec2-1 strain, hits give high values
# In short: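 Mutant yeast (mec2-1) grown with compound; growth inhibition relative to vehicle control reported.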
# [3] = NCI Yeast Anticancer Drug Screen. Data for the sgs1 mgt1 strain (AID 161);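 further: 0% = growth of cultures given vehicle only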; conditions: S. cerevisiae sgs1 mgt1 strain, hits give high values
# In short: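 Percent growth inhibition was derived by comparing compound-exposed mutant yeast with vehicle-exposed cultures. The strain carries alterations in DNA damage repair.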
# [4] = NCI Yeast Anticancer Drug Screen. Data for the cln2 rad14 strain (AID 165);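 further: 0% = growth equal to vehicle treated cultures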; conditions: S. cerevisiae cln2 rad14 strain, hits give high values
# In short: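 Readout is yeast growth inhibition versus vehicle-treated controls, using a strain with cln2 and rad14 alterations exposed to compound.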
# [5] = NCI Yeast Anticancer Drug Screen. Data for the bub3 strain (AID 167); conditions: S. cerevisiae bub3 mutant strain, hits give high values
# In short: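 In this screen, a yeast mutant lacking normal mitotic checkpoint function is challenged with compound. Relative growth versus vehicle gives the inhibition value.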
# [6] = NCI Yeast Anticancer Drug Screen. Data for the mlh1 rad18 strain (AID 175); conditions: S. cerevisiae mlh1 rad18 strain growth inhibition, hits give high values
# In short: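 Genetically defined yeast (DNA repair-deficient) exposed to compounds; growth inhibition determined relative to vehicle.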
# [7] = at 5.0 µM (retest, dose inferred, filed as 0.5)
# [8] = at 50.0 µM (retest, dose inferred, filed as 5.0)
Compound,"growth inhibition [1, 7]","growth inhibition [1, 8]",growth inhibition ([1]; at 50.0 µM),"growth inhibition [2, 7]","growth inhibition [2, 8]",growth inhibition ([2]; at 50.0 µM),"growth inhibition [3, 7]","growth inhibition [3, 8]",growth inhibition ([3]; at 50.0 µM),"growth inhibition [4, 7]","growth inhibition [4, 8]",growth inhibition ([4]; at 50.0 µM),"growth inhibition [5, 7]","growth inhibition [5, 8]",growth inhibition ([5]; at 50.0 µM),"growth inhibition [6, 7]","growth inhibition [6, 8]",growth inhibition ([6]; at 50.0 µM)
COc1c(/C=C/C=O)cc2c(c1OC)OCO2,26%,73% (active),-1.75%,17%,40%,-6.3%,31%,57%,19.1%,27%,50%,20.4%,21%,54%,13.5%,25%,61%,-11.8%
O=C1C=CC(=O)N1c1ccccc1,95% (active),98% (active),99.3% (active),99% (active),99% (active),99.7% (active),94% (active),99% (active),99.4% (active),94% (active),99% (active),99% (active),99% (active),99% (active),99.2% (active),90% (active),99% (active),99.2% (active)
OC(c1cc(-c2ccc(Cl)cc2)nc2c(Cl)cccc12)C1CCCCN1 (configuration not stated),73% (active),93% (active),99.8% (active),26%,55%,99.8% (active),93% (active),100% (active),99.9% (active),20%,66%,99% (active),28%,93% (active),99.5% (active),69%,88% (active),99.5% (active)
CC1=C(Cl)C[C@@H](/C(C)=C\Cl)O[C@@]1(O)C(Br)Br,31%,92% (active),91.8% (active),24%,94% (active),93.4% (active),40%,93% (active),93.5% (active),20%,90% (active),91.2% (active),40%,91% (active),92.3% (active),65%,92% (active),15.1%
CCOc1ccc(NC(=O)/C(=N\N)C(C(=O)OC)c2nc3ccc(Cl)cc3[nH]c2=O)cc1 (configuration not stated),-14%,-17%,-12.9%,-1%,-10%,-13.1%,-8%,-3%,-24.4%,-25%,-8%,80.2% (active),-6%,5%,-26.5%,-7%,-8%,-1.5%
CCCCCCCCCCCC[n+]1ccc(CCCCCCCCC)cc1,99% (active),99% (active),99% (active),100% (active),99% (active),99.3% (active),100% (active),99% (active),99.5% (active),98% (active),99% (active),98.5% (active),100% (active),99% (active),98.8% (active),99% (active),99% (active),97.6% (active)
CCCCCC/C=C1\CCC(CN2CCCC2)C1=O (configuration not stated),52%,97% (active),91% (active),33%,99% (active),70.7% (active),59%,96% (active),90.4% (active),71% (active),87% (active),81.9% (active),66%,99% (active),79.5% (active),78% (active),98% (active),89.2% (active)
CCCCCCCCC(C)C(=O)N1CCCC1C(=O)N1C(CC(=O)CC)CC(C)CC1C(=O)NC(C)C(=O)NC(C)(C)C(=O)NC(C)(C)C(=O)NC(C(=O)NC(C)C(=O)NC(C)(C)C(=O)NC(C)(C)C(=O)NC(C)CN(C)CCO)C(C)CC (configuration not stated) (X4-P[X5]A[Aib][Aib]IA[Aib][Aib]-X6; configuration not given here),98% (active),100% (active),91.6% (active),99% (active),100% (active),93.5% (active),99% (active),100% (active),92.8% (active),99% (active),99% (active),90.9% (active),99% (active),99% (active),92.4% (active),99% (active),99% (active),89.7% (active)
N#CCc1cccc2ccccc12,3%,6%,13.7%,1%,10%,-16.8%,0%,4%,-14.2%,-2%,3%,-17.1%,0%,-4%,-9.9%,5%,10%,5%
